# Assay results: PubChem BioAssay
# Active and inactive are the calls of the source.
# Experiments:
# [1] = compounds binding Alexa647 anti-His antibody – biochemical, small-molecule microarray, 635 nm fluorescence, artefact control for SMM control protein annotation, primary screen (AID 1128); details: higher = more signal;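 note: score merges feature fluorescence with signal-to-noise for each printed compound spot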
# [2] = tested on: Human papillomavirus type 1a E7 protein (residues 1-88); test: HPV1a E7 small-molecule binders, primary screen, biochemical, small-molecule microarray, residues 1-88, 635 nm (AID 1129); details: small-molecule microarray binding, fluorescence 635 nm; higher = more signal
# [3] = target: Focal adhesion kinase 1 (Homo sapiens) (UniProt Q05397); test: PTK2 protein binding on printed compound slides – biochemical, small-molecule microarray, 635/667 nm fluorescence, BSA, DTT, primary screen (AID 1130); details: 635 nm fluorescence, higher = more signal;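 note: composite of spot emission at 667 nm and signal to noise over triplicate slides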
# [4] = tested on: Fibrinogen (Alexa647-labelled); test: Alexa647-fibrinogen binding to printed small molecules – biochemical, small-molecule microarray, 635/667 nm fluorescence, artefact control for SMM control-protein annotation, profiling panel (AID 1131); details: fibrinogen-A647 binding fluorescence, higher = more signal;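 note: z-score merges 667 nm fluorescence with per-spot signal-to-noise over triplicate slides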
# [5] = target: Follistatin (Homo sapiens) (UniProt P19883); test: FST protein binding to printed compounds – biochemical, small-molecule microarray, 635/667 nm fluorescence, primary screen (AID 1132); details: 635 nm fluorescence, higher = more signal
# [6] = target: Fibroblast growth factor 2 (Homo sapiens) (UniProt P09038); test: basic fibroblast growth factor binding to printed compounds – biochemical, small-molecule microarray, 635/667 nm fluorescence, primary screen (AID 1133); details: FGF2, fluorescence 635/667, higher = more signal
# [7] = JC-1 mitochondrial potential readout, lung cancer cells – cell-based, A549, JC-1 fluorescence, basal, 24 h, 100 nL, profiling panel (AID 1138); details: higher = more signal;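 note: A549 lung adenocarcinoma cells under basal conditions with no added stimulus; test concentration not given here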
# Lefty1 = Lefty1 protein binding to printed compounds – biochemical, small-molecule microarray, 635/667 nm fluorescence, primary screen (AID 1139); details: fluorescence 635/667, higher = more signal
# [8] = tested on: wheat germ agglutinin (Triticum aestivum), Alexa647-labelled; test: Alexa647-WGA lectin binding to printed small molecules – biochemical, small-molecule microarray, 635/667 nm fluorescence, artefact control for SMM control-protein annotation, profiling panel (AID 1140); details: WGA-A647 binding, 635 nm fluorescence, higher = more signal;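 note: score merges 667 nm feature emission with signal to noise over triplicate slides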
# [9] = target: Luciferin 4-monooxygenase (Photinus pyralis) (UniProt P08659); test: inhibition of purified Photinus pyralis luciferase – biochemical, luminescence, purified enzyme, 2006 set, primary screen (AID 1141); details: purified firefly luciferase, SteadyGlo luminescence, 30 min; higher = more signal, called active from +8 up or from −8 down;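 note: cell-free assay with purified firefly luciferase at 100 ng per well in PBS; test concentration not given here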
# Chain of Luciferin 4-monooxygenase (Photinus pyralis) (P08659 whole entry, looked up): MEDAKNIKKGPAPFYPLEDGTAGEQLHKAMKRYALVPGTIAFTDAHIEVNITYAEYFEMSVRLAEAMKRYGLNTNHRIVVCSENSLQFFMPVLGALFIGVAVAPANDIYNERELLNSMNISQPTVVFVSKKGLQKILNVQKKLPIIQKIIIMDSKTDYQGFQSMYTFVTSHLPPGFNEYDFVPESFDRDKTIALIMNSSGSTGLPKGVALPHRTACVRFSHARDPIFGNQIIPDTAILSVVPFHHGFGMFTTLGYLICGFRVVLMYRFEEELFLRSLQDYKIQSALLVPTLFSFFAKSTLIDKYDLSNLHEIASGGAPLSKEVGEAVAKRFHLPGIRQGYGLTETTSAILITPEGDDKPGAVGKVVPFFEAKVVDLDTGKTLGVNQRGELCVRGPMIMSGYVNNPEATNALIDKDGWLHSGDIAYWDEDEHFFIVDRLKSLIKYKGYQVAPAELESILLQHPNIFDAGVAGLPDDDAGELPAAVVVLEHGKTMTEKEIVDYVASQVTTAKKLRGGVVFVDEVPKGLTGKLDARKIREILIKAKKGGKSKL
# Chain of Follistatin (Homo sapiens) (P19883 whole entry, looked up): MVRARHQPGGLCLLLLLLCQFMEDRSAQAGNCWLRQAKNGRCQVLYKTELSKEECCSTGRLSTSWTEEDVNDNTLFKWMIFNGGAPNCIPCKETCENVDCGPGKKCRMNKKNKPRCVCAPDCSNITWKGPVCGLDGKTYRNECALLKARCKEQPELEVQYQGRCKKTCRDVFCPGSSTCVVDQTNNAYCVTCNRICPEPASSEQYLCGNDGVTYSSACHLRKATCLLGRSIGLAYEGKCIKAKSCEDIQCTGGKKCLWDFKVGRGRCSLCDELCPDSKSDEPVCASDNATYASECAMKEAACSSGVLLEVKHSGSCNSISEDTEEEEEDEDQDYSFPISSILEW
# Chain of Focal adhesion kinase 1 (Homo sapiens) (Q05397 whole entry, looked up): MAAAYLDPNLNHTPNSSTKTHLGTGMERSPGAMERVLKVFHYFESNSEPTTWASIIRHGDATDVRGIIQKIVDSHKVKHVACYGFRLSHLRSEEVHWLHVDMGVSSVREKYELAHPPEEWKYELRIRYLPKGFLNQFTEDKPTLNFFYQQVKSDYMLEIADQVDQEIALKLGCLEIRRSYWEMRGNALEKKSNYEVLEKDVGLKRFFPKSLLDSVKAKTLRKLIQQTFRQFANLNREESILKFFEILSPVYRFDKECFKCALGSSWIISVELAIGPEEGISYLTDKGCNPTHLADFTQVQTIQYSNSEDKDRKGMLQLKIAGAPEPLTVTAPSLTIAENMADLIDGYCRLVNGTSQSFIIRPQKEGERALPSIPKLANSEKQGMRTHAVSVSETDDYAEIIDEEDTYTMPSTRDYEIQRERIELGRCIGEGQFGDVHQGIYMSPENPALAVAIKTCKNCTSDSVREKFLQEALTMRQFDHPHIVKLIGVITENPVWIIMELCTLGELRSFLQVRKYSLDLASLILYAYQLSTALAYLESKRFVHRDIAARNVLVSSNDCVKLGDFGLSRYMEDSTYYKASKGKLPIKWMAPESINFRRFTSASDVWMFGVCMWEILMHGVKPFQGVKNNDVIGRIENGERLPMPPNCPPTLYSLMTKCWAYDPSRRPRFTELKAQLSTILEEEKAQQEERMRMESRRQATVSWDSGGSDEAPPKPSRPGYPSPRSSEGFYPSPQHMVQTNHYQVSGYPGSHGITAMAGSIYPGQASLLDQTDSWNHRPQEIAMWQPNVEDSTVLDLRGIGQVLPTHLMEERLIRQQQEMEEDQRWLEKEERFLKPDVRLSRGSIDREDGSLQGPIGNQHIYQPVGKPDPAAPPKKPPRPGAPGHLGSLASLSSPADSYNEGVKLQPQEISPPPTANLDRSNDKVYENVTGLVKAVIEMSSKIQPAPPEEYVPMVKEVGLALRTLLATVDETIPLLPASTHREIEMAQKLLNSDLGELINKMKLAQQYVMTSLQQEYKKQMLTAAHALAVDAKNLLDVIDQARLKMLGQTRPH
# Chain of Fibroblast growth factor 2 (Homo sapiens) (P09038 whole entry, looked up): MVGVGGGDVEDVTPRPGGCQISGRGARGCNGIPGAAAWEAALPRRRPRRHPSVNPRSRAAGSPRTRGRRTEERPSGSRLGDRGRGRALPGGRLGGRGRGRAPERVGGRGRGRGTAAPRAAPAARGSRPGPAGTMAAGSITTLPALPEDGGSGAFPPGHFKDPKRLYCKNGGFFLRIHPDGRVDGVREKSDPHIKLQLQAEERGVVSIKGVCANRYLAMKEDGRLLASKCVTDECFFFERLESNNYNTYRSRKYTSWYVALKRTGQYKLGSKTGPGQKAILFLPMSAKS
Compound,composite z-score [1],composite z-score [2],composite z-score [3],composite z-score [4],composite z-score [5],composite z-score [6],z-score [7],composite z-score (Lefty1),composite z-score [8],z-score [9]
C=C(CCCC)/C(=C/C[C@@H](OC(C)=O)c1cccc(OCCO)c1)c1cc(C(=O)OC)ccc1OC,0.57,0.0538,0.0738,0.249,0.705,0.0923,1.63,1.08,0.617,-0.132 (inactive)
C[N+](C)(C)CCCC[C@@H]1NC(=O)[C@H]2C[C@@H](C(=O)NCCCCCN)[C@@H](c3ccc(O)cc3)N2C1=O,3.32,1.21,0.599,1.04,1.39,1.66,0.729,1.7,1.36,-0.993 (inactive)
O=C1c2ccccc2[C@](Cc2ccccc2I)(C(=O)NCCN2CCOCC2)[C@H](c2ccc(CO)cc2)N1Cc1ccccc1C(F)(F)F,0.218,1.18,0.334,0.88,0.447,0.0123,2.25,0.246,0.418,-0.0684 (inactive)
CC(C)c1ccc(NN2C(C(O)C3=C[C@H]4C[C@@H](C3)C4(C)C)C=CC3C(=O)N(c4ccccc4)C(=O)C32)cc1 (stereo not given in full),0.57,1.07,0.0505,0.953,1.11,0.248,-0.894,0.605,0.632,-1.77 (inactive)
[N-]=[N+]=NCc1ccccc1[C@H]1OC(c2ccc(OCCCO)cc2)=N[C@@]1(Cc1ccccc1N=[N+]=[N-])C(=O)N1CCOCC1,0.574,1.21,0.993,1.04,0.526,-0.335,0.704,0.0349,1.07,-2.44 (inactive)
C=CC[C@]12N=C(c3ccc(OCCCO)cc3)O[C@H]1c1ccccc1N(CCC)C2=O,2.3,0.917,0.685,0.488,1.46,1.35,0.948,0.613,0.954,-3.66 (inactive)
C=CCN1C(=O)[C@@]2(O[C@@H](CCO)[C@H]([Si](C)(C)c3ccc(OC)cc3)[C@H]2C)c2cc(N3CCCCC3=O)ccc21,2.63,1.16,-0.19,0.745,1.36,0.821,0.225,1.23,0.302,-0.0999 (inactive)
